Laboratory results from PubChem BioAssay (NCATS).
Records with an inconclusive call do not appear. Active and inactive are the calls of the source. Unless noted, the call rests on the fitted dose curve; in most records, active means well fitted curve in the direction sought with a large enough effect; inconclusive means small, poorly fitted or top-dose-only effect, or another doubt; inactive means no such curve, though single readings can be large; an effect the other way counts as inactive or inconclusive.

Experiments:
[1] = target: Lysosomal acid glucosylceramidase (Homo sapiens) (UniProt P04062); assay: Glucocerebrosidase-p2 (AID 348; in the data active means potency below about 10 µM; further: potency means the concentration at half of the fitted maximal effect); details: purified GBA, blue fluorogenic substrate, 40 min
Summary of the method: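 Compounds titrated from 0.6 nM upwards against 0.2 nM enzyme in pH 5.9 citric acid/KH2PO4, taurocholate, tween-20; blue fluorogenic substrate 80 uM, 40 min room temperature, stopped and read Ex 365/Em 440 for AC50.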

[2] = AP1 Signaling Pathway (AID 357; active means well fitted curve in either direction with a large enough effect, not every such curve was filed as active;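 further: ME-180 reporter cells stimulated with EGF at its EC50 level; on the % scale 0 is the no-effect control and ±100 the full control effect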); details: ME-180 AP-1-bla reporter, EGF-induced, beta-lactamase ratio, 5 h; at 7.69 µM (top of the series) unless noted
Summary of the method: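 Titration-series screen for positive or negative modulators of EC50 EGF-induced signaling in ME-180 cells carrying an AP-1-driven beta-lactamase reporter. After 5 hours at 37 degrees Celsius, CCF4 460nm/530nm emission ratio gave %Activity; AC50 values derived.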

[3] = target: Cytochrome P450 1A2 (Homo sapiens) (UniProt P05177); assay: p450-cyp1a2 (AID 410; calls by dose curve; further: potency means the concentration at half of the fitted maximal effect;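 on activity change, negative = inhibition: -100% = full effect of reference inhibitor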); details: recombinant CYP1A2, luciferin-ME demethylation, luminescence; series mostly up to 57 µM
Summary of the method: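 Luminescent readout of luciferin formed from Luciferin-ME by human CYP1A2; data normalized against complete inhibition by 57 uM furafylline. Enzyme 20nM, substrate 100uM at Km, 100mM KPO4 buffer, 60 min reaction at room temperature.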

[4] = Stat Signaling Pathway (AID 446; active means well fitted curve in either direction with a large enough effect, not every such curve was filed as active;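 further: ME-180 cervical cancer cells given 40 pM IL-6 alongside compound; SIE-controlled beta-lactamase reporter measured as 460/530 nm FRET emission ratio; on the % scale 0 is the no-effect control and ±100 the full control effect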); details: ME-180 SIE beta-lactamase reporter, IL-6 stimulated, 5 h; at 7.69 µM (top of the series) unless noted
Summary of the method: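 IL-6/STAT signaling read in ME-180 cells via an SIE beta-lactamase reporter. Stimulus was 40 pM IL-6 (its AC50) for 5 hrs, so both activation and inhibition register.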

[5] = target: Glucocorticoid receptor (Homo sapiens) (UniProt P04150); assay: GR-GFP Redistribution (AID 450;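 active means compounds whose dose series gives a full or clear partial fitted curve of increased nuclear translocation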; further: potency means the concentration at half of the fitted maximal effect); details: U2OS GR-GFP nuclear translocation, laser cytometry, 2 h
[6] = target: Glucocorticoid receptor (Homo sapiens) (UniProt P04150); assay: GR-EFC Redistribution (AID 451; calls by dose curve; further: potency means the concentration at half of the fitted maximal effect); details: CHO-K1 GR-EFC translocation, beta-gal luminescence, 2 h
Summary of the method: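 Translocation of GR-ED fusion to nuclear EA restores b-gal, read by luminescence after 1 h room-temperature detection. Engineered CHO-K1 biosensor cells, 1,000/well, exposed 2 h at 37 C to titrations up to 46 uM final.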

[7] = target: Mitogen-activated protein kinase 10 (Mus musculus) (UniProt Q61831); assay: JNK3 AlphaScreen Assay (AID 530; active means well fitted curve in either direction with a large enough effect, not every such curve was filed as active;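 further: kinase came from lysate of stimulated human HepG2 cells; signal reports phosphorylation of biotinylated GST-cJun 1-79 at Ser73 with 10 µM ATP; on the % scale 0 is the no-effect control and ±100 the full control effect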); details: JNK3 lysate, c-Jun phosphorylation; series mostly up to 57.1 µM
Summary of the method: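 Compound titrations were preincubated 15 minutes at room temperature with substrate, antibody and pre-activated JNK3-containing HepG2 lysate. Reactions were started with 10 uM ATP and stopped with EDTA-containing bead buffer for AlphaScreen detection.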

[8] = target: 3',5'-cyclic-AMP phosphodiesterase 4B (Homo sapiens) (UniProt Q07343); assay: qHTS Assay for Inhibitors of PDE-IV (AID 607; active means well fitted activation curve with a large enough effect in the main read-out, with a control signal flat, not every such curve was filed as active; further: % of control where 0% means no effect); details: HEK293 ACTOne CNG channel cells, membrane potential fluorescence; series mostly up to 22.9 µM
Summary of the method: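 Live HEK293 cells with a modified cyclic nucleotide-gated (CNG) channel report intracellular cAMP via membrane-potential dye fluorescence (ex 535/em 590 nm). Endogenous PDE-IV was targeted. Compounds were tested at up to 22.9 uM final; RO 20-1724 100 uM served as control.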

[9] = target: Cytochrome P450 3A4 (Homo sapiens) (UniProt P08684); assay: qHTS Assay for Activators of Cytochrome P450 3A4 (AID 885); details: recombinant CYP3A4, Luciferin-PPXE luminescence, 60 min; series mostly up to 57.1 µM; further: nearly all actives have a fitted effect of over 65% in size
Summary of the method: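 Quantitative HTS format: compounds preincubated with 20nM human CYP3A4 and Luciferin-PPXE substrate at KM, reaction started by NADPH regeneration, stopped after 60 min, luciferase luminescence read 20 min later.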

[10] = qHTS Assay for Lipid Storage Modulators (AID 1519; calls by dose curve); details: Drosophila S3 cells, BODIPY lipid droplet/cell ratio, laser cytometry, cells loaded with oleic acid; for activity change, negative = inhibition: at 57.5 µM (top of the series)
Summary of the method: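 Cells seeded at 5,000 per well were treated with compounds over a concentration series and loaded with oleic acid (400 uM, as added). Lipid droplet fluorescence (488 nm excitation, 500-530 nm channel) was read by laser-scanning cytometry and normalized to 20 uM Triacsin C.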

[11] = target: Dual specificity protein kinase CLK4 (Homo sapiens) (UniProt Q9HAZ1); assay: qHTS Assay for Inhibitors of CDC-like Kinase 4 (Kinase-Glo Assay) (AID 1770); details: recombinant Clk4, Kinase-Glo ATP depletion luminescence; series mostly up to 66.7 µM; further: on the % scale 0 is the no-effect control and ±100 the full control effect; nearly all actives have a fitted effect of over 65% in size
Summary of the method: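 Recombinant human Clk4 (25 nM) phosphorylated RS repeat peptide (100 uM) with 1 uM ATP in Tris pH 7.5/MgCl2/EGTA/DTT/Triton buffer for 4.5 h at room temperature. Residual ATP was quantified by Kinase-Glo luciferase luminescence.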

[12] = target: Dual specificity protein kinase CLK4 (Homo sapiens) (UniProt Q9HAZ1); assay: qHTS Assay for Inhibitors of CDC-like Kinase 4 (ADP-Glo Assay) (AID 1771); details: recombinant CLK4, ADP-Glo luminescence; series mostly up to 80 µM; further: on the % scale 0 is the no-effect control and ±100 the full control effect; nearly all actives have a fitted effect of over 70% in size
Summary of the method: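 Luminescence from ADP-Glo reports ADP produced by 25 nM Clk4 acting on 100 uM RS repeat peptide with 1 uM ATP over 1 hr at room temperature; residual ATP is depleted before ADP is converted to ATP for detection.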

[13] = target: Dual specificity protein kinase CLK4 (Homo sapiens) (UniProt Q9HAZ1); assay: qHTS Assay for Inhibitors of CDC-like Kinase 4 (ADP-FP Assay) (AID 1795); details: Transcreener ADP fluorescence polarization; series mostly up to 50 µM; further: on the % scale 0 is the no-effect control and ±100 the full control effect; nearly all actives have a fitted effect of over 60% in size
Summary of the method: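 Recombinant human Clk4 (6.25 nM) phosphorylated RS repeat peptide (100 uM) with 1 uM ATP in Tris pH 7.5/MgCl2/EGTA/DTT/Triton buffer for one hour. ADP was quantified by Transcreener competitive fluorescence polarization against an ADP calibration curve.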

[14] = target: Ubiquitin carboxyl-terminal hydrolase 1 (Homo sapiens) (UniProt O94782); assay: Inhibitors of USP1/UAF1: Pilot qHTS (AID 504865); details: purified USP1/UAF1, Ub-rhodamine cleavage fluorescence; series mostly up to 54.9 µM;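 further: rhodamine fluorescence freed from ubiquitin-rhodamine substrate followed over time; top concentration of the series differs between compounds; on the % scale 0 is the no-effect control and ±100 the full control effect; nearly all actives have a fitted effect of over 35% in size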
Summary of the method: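 USP1/UAF1 complex (1nM) preincubated with compound 15 min at room temperature, then Ub-Rho substrate (150nM final) added. Fluorescence read kinetically at 480/540 nm, 6 reads every 60 seconds. Buffer: 50mM HEPES pH 7.8, 0.5mM EDTA, 0.1 mg/ml BSA, 1mM TCEP, 0.01% Tween-20.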

[15] = qHTS Assay for Identification of Small Molecule Agonists for Hypoxia Response Element Signaling Pathway (AID 914; active means well fitted activation curve with a large enough effect in the signal ratio, with a control signal flat, not every such curve was filed as active; the % refers to the signal ratio; further: potency means the concentration at half of the fitted maximal effect; on activation: % of control where 0% means no effect); details: ME-180 (cervical carcinoma) HRE-bla reporter, beta-lactamase ratio, CoCl2, 17 h; activation: stronger effect = higher value
Summary of the method: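 HRE-bla ME-180 assay for agonist-like enhancement of an EC50 CoCl2 stimulus: 17 h at 37 degrees Celsius, CCF4 for 2.5 h, ratiometric 460/530 nm signal converted to %Activity and fitted to AC50.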

[16] = target: Cytochrome P450 3A4 (Homo sapiens) (UniProt P08684); assay: qHTS Assay for Inhibitors and Substrates of Cytochrome P450 3A4 (AID 884); details: recombinant CYP3A4, Luciferin-PPXE luminescence; series mostly up to 57.1 µM; further: potency means the concentration at half of the fitted maximal effect; nearly all actives have a fitted effect of over 50% in size
Summary of the method: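 20 nM human CYP3A4 with 25 uM Luciferin-PPXE (at KM) in 200 mM KPO4, preincubated 10 min with compound; NADPH regeneration started a 60 min RT reaction. Luciferin detected by luminescence, normalized to 57 uM ketoconazole as full inhibition.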

[17] = NFAT Signaling Pathway (AID 444; active means well fitted curve in either direction with a large enough effect, not every such curve was filed as active;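 further: carbachol stimulus at about its EC50 of 1 µM final; on the % scale 0 is the no-effect control and ±100 the full control effect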); details: Jurkat NFAT-bla M1, carbachol, beta-lactamase ratio, 5 h; at 7.69 µM (top of the series) unless noted
Summary of the method: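 Read-out: CCF4 FRET ratio (460 nm/530 nm) after 1 h RT dye loading, used for %activity and AC50 from titration series. Cells: Jurkat NFAT-β-lactamase/M1 line, treated with compound plus 1 uM carbachol for 5 h, 37 °C.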

[18] = measured here: cell count channel max response
[19] = measured here: lipid channel max response

Ubiquitin carboxyl-terminal hydrolase 1 (Homo sapiens), sequence (O94782 whole entry, looked up): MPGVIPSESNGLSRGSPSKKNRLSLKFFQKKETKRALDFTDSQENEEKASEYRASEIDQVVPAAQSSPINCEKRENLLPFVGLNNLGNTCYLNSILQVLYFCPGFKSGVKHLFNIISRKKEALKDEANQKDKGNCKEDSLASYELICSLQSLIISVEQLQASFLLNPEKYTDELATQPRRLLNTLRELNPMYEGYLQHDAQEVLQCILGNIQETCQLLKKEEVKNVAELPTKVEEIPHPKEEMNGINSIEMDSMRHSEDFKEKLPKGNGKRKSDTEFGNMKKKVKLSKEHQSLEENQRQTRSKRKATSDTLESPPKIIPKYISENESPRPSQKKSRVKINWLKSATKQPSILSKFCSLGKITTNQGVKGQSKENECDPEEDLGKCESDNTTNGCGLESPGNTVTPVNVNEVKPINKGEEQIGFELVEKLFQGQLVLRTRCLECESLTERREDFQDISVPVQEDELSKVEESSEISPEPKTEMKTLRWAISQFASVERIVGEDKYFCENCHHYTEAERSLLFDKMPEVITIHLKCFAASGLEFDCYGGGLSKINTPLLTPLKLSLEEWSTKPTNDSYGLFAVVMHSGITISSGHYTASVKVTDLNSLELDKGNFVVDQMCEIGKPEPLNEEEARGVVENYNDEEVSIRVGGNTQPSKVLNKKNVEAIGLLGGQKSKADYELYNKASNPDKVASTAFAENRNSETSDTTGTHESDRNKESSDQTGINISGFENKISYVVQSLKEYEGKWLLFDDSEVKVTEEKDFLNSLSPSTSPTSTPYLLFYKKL
3',5'-cyclic-AMP phosphodiesterase 4B (Homo sapiens), sequence (Q07343 whole entry, looked up): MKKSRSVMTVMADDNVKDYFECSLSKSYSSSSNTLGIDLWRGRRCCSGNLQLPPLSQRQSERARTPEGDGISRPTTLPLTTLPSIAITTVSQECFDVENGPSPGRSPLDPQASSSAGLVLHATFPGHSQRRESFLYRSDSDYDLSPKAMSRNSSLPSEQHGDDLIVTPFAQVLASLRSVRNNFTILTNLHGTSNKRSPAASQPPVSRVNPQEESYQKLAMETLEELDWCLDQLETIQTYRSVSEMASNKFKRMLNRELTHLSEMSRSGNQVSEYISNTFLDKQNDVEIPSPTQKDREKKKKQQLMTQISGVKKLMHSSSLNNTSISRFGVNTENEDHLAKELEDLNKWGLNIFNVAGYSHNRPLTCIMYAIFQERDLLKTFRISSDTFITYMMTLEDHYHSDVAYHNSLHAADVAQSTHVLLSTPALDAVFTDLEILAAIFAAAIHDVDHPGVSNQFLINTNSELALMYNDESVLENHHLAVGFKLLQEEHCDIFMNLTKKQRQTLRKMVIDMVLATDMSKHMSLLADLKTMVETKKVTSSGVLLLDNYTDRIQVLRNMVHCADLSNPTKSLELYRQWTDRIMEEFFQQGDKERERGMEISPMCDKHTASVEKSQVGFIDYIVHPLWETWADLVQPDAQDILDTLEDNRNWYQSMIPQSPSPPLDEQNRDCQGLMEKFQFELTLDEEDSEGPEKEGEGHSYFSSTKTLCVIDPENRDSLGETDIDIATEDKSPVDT
Dual specificity protein kinase CLK4 (Homo sapiens), sequence (Q9HAZ1 whole entry, looked up): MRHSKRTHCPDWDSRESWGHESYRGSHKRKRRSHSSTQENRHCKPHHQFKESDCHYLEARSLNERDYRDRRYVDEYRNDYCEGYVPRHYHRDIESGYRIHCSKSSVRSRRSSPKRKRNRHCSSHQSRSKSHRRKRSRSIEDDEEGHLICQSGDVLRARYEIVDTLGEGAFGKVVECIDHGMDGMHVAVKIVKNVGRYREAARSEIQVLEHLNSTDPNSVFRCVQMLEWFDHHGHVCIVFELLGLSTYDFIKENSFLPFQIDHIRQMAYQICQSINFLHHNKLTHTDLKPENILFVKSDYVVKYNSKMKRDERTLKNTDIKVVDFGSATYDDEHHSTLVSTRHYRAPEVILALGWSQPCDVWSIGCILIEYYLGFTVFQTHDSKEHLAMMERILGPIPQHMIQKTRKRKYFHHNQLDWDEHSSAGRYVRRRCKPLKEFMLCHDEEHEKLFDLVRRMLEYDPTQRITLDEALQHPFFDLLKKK
Cytochrome P450 1A2 (Homo sapiens), sequence (P05177 whole entry, looked up): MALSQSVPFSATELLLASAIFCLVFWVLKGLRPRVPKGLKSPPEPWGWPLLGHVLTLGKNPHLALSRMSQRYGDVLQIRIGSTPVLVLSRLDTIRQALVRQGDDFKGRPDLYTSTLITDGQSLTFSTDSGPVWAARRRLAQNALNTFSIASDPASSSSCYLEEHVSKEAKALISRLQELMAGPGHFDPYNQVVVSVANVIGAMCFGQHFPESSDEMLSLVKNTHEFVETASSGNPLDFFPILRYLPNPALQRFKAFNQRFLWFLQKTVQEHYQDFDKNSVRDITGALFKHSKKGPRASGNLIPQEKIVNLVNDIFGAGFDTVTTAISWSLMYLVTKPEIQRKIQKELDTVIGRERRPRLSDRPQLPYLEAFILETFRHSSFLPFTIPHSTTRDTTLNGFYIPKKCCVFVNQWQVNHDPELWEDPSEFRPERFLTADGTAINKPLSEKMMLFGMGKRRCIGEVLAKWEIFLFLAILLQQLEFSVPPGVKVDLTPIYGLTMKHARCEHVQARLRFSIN
Glucocorticoid receptor (Homo sapiens), sequence (P04150 whole entry, looked up, the tested form may be a part): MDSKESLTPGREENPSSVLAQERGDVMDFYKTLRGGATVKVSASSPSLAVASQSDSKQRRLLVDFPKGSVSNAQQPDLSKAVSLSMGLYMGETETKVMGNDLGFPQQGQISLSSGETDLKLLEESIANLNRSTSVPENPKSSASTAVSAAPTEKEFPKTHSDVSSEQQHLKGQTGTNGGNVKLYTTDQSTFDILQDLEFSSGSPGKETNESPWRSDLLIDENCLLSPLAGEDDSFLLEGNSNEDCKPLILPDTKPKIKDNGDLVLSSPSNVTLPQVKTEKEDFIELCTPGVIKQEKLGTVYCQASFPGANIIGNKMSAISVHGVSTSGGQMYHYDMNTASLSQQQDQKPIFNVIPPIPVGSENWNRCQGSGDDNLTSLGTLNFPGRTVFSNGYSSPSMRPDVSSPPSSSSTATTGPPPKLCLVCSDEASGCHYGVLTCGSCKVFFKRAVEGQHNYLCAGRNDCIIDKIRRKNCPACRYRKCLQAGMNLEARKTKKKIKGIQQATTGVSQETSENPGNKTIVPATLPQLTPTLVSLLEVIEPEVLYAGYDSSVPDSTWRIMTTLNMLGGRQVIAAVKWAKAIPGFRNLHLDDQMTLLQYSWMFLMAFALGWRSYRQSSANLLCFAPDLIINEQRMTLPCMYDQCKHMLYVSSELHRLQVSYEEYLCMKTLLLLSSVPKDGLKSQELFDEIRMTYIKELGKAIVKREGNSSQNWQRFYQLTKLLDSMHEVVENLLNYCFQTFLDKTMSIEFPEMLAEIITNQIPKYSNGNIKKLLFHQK
Lysosomal acid glucosylceramidase (Homo sapiens), sequence (P04062 whole entry, looked up): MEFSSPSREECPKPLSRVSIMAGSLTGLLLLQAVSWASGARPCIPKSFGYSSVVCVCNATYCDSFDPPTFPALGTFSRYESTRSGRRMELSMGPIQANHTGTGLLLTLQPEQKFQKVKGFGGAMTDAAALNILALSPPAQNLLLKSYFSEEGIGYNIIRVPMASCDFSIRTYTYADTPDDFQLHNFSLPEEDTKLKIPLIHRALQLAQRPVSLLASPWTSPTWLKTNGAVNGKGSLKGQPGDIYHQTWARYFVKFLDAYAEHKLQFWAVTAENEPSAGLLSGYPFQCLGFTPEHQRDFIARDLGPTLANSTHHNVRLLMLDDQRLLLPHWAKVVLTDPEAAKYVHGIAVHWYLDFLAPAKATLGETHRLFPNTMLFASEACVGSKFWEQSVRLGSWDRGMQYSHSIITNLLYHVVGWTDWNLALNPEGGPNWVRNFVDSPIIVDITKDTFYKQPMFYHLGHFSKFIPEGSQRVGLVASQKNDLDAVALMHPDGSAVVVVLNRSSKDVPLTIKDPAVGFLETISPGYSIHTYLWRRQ
Cytochrome P450 3A4 (Homo sapiens), sequence (P08684 whole entry, looked up): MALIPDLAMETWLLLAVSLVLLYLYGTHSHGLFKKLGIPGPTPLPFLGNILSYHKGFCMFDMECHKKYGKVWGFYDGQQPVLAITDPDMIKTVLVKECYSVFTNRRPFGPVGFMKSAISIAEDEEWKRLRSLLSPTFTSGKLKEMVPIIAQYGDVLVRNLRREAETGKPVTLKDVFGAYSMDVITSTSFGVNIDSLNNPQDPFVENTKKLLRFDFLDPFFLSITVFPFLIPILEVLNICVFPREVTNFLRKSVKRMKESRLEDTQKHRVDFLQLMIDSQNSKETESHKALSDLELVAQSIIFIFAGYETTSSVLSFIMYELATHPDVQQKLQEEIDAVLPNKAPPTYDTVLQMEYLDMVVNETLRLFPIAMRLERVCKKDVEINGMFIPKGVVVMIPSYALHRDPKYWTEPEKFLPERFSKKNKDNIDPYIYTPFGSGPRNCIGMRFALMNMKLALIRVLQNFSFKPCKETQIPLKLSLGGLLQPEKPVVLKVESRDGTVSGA

Structure (SMILES) | Potency [1] | activity change, negative = inhibition [2] | Potency [3] | activity, negative = inhibition [4] | Potency [5] | Potency [6] | Potency [7] | Potency [8] | Potency [9] | activity change, negative = inhibition [10] | max response [10, 18] | max response [10, 19] | Potency [11] | Potency [12] | Potency [13] | Potency [14] | Potency [15] | Potency [16] | activation [15] | activity change, negative = inhibition [17]
Cc1ccccc1-c1cncnc1N1CCN(C)CC1 | > 11.4 µM (inactive) | 7.79% (inactive) | 15.8 µM (active) | 11.4% (inactive) | > 46 µM (inactive) | > 46 µM (inactive) | inactive | inactive | inactive | 4.3% (inactive) | 4.53% | 8.66% | inactive | inactive | inactive | inactive |  |  |  | 
COc1cccc(Cn2c(=O)c(-c3ccccc3)nc3cnc(N4CCN(C)CC4)nc32)c1 | > 11.4 µM (inactive) |  | inactive |  | > 9.22 µM (inactive) | > 46 µM (inactive) |  | inactive | inactive | -6.14% (inactive) | 6.94% | -0.577% | inactive | inactive | inactive | inactive | 3.16 µM (active) |  |  | 
COCCn1c(=O)c(-c2ccc(Cl)cc2)nc2cnc(N3CCNCC3)nc21 | > 11.4 µM (inactive) |  |  |  | > 9.22 µM (inactive) | > 46 µM (inactive) | inactive | inactive |  | 5.4% (inactive) | 20.2% | 21.3% | inactive | inactive | inactive | inactive |  |  |  | 
CN1CCN(c2ncncc2-c2ccccc2Cl)CC1 | > 11.4 µM (inactive) | -12.3% (inactive) | 2.51 µM (active) | -1.1% (inactive) | > 46 µM (inactive) | > 46 µM (inactive) | inactive | inactive |  | -1.74% (inactive) | 8.31% | 3.53% | inactive | inactive | inactive | inactive |  | 1.58 µM (active) | 4.87% (inactive) | 
Cc1nc2cnc(N3CCN(C)CC3)nc2n(C[C@H]2CCCO2)c1=O | > 11.4 µM (inactive) | -19.6% (inactive) |  | -13% (inactive) | > 9.22 µM (inactive) | > 46 µM (inactive) | inactive |  |  | 2.98% (inactive) | 2.4% | 4.31% | inactive | inactive | inactive | inactive |  |  |  | -3.95% (inactive)
